Only some compounds are listed: those with a hit (about 3.7% of all), similar ones and a draw of the others.
Nrf2 ARE act: activators of Nrf2 (ARE) signaling | AREc32 ARE-luciferase reporter (MCF7-derived line), luminescence, 24 h | Potency, µM (top dose mostly 46.1 µM), usual class: activators | 0.31% of 410,000 active; further: nearly all actives have a fitted effect of over 65% in size
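Cells of the AREc32 ARE-luciferase line are plated in OPTI-MEM containing 5% FBS and left overnight at 37 deg C. Compounds are pinned in, incubation continues 24 hr, and firefly luciferase signal is then measured.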
Nrf2 inh: inhibitors of Nrf2 signaling; A549 ARE-Fluc reporter, luciferase luminescence, 18-24 h; Potency, µM (series often up to 46 µM), usual class: inhibitors; 2.1% of 360,000 active; AID 504444; further: nearly all actives have a fitted effect of over 60% in size
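Quantitative HTS in A549 cells stably bearing an antioxidant response element-firefly luciferase construct. Inhibition of Nrf2-driven transcription was scored by luminescence after 18-24 h of compound exposure at 37 °C.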
ELG1 DNA repair: ELG1-dependent DNA repair inhibition; Potency, µM (highest dose often 46.1 µM), hits mostly inhibitors; HEK293T ELG1-luciferase reporter, luminescence, 16 h; DNA damage induced by 5-fluorouridine; AID 504467; 2.3% of 330,000 active; further: nearly all actives have a fitted effect of over 55% in size
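Step one: seed 2,000 cells per well. Step two: pin-transfer compound or DMSO alongside 5-fluorouridine. Step three: incubate 16 hr, 37 °C, 5% CO2. Step four: add ONE-Glo, wait 30 min, read luminescence.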
A549 viability: A549 cytotoxicity, counter-screen for Nrf2 inhibitors; A549 ARE-Fluc cells, CellTiter-Fluor viability, 18-24 h; Potency, µM (doses to about 46 µM), actives largely listed as inhibitors; 0.16% of 390,000 active
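A549 ARE-Fluc cells in 5% FBS OPTI-MEM, 5000 cells/well, rested 2 h then exposed to compounds in concentration-response for 18-24 h at 37 °C. Viability by CellTiter-Fluor fluorescence (Ex 405/Em 525) after 30 min; luciferase luminescence (BugLite, 15 min, RT) read afterwards.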
Large screens that a line does not name were inactive; ! = not active in a repeat. The call rests on the fitted dose curve; in most records, active means well fitted curve in the direction sought with a large enough effect; inconclusive means small, poorly fitted or top-dose-only effect, or another doubt; inactive means no such curve, though single readings can be large; an effect the other way counts as inactive or inconclusive.

COCCCNc1nc2nonc2nc1NCCSC	Nrf2 inh inconclusive, ELG1 DNA repair 23.1µM
COc1ccccc1NC(=O)c1ccc(NC(=O)CSc2n[nH]c(N)n2)cc1	none
O=C(CSc1ccccn1)N/N=C/c1ccccc1[N+](=O)[O-]	Nrf2 ARE act inconclusive, ELG1 DNA repair inconclusive
CCOc1cccc(-c2nnc3sc(C4CCCCC4)nn23)c1	Nrf2 inh inconclusive, ELG1 DNA repair 21µM
COc1ccc(Cn2c(C)nc3c(c2=O)c2nc4ccccc4nc2n3Cc2ccco2)cc1	Nrf2 inh 18.4µM (no result: ELG1 DNA repair)
COc1ccc(NC(=O)N(Cc2cc3cc(C)ccc3[nH]c2=O)CC2CCCO2)cc1 (stereo not drawn)	ELG1 DNA repair inconclusive
COc1ccc(-c2cc(C(F)F)n3ncc(C(=O)N4CCN(C)CC4)c3n2)cc1	ELG1 DNA repair 7.3µM
COc1ccc(-c2coc3c(C(=O)NC4CCCCC4)cccc23)c(C)c1	none (no result: Nrf2 inh, ELG1 DNA repair, A549 viability)
O=C(Nc1ccc(N2CCN(C(=O)c3ccccc3)CC2)cc1)c1cccnc1	Nrf2 inh inconclusive, ELG1 DNA repair inconclusive
Cn1c(N)c(C(=O)COC(=O)c2nc(Cl)ccc2Cl)c(=O)n(C)c1=O	Nrf2 ARE act 2.24µM
CCOC(=O)c1cc(-c2ccc(C)cc2)n(CCC(=O)N2CCN(c3ccccn3)CC2)c1C	ELG1 DNA repair 20.6µM
CCNC(=O)C(=O)Nc1ccc2c(c1)N(S(=O)(=O)c1cccs1)CCC2	none
COC(=O)C1CCN(C(=O)COC(=O)c2cc(-c3ccccc3)nc3ccc(OC)cc23)CC1	ELG1 DNA repair 18µM
CCOC(=O)c1cc(-c2ccccc2)sc1NC(=O)COC(=O)c1ccc(Cl)c(S(N)(=O)=O)c1	Nrf2 inh 23.1µM, A549 viability inconclusive
O=C(NC1CC1)c1ccc2sc([C@@H]3O[C@H](CO)[C@H](O)[C@H](O)[C@H]3O)nc2c1	none (no result: Nrf2 inh, ELG1 DNA repair, A549 viability)
Cc1onc(-c2ccccc2Cl)c1C(=O)OCC(=O)Nc1cccc(S(=O)(=O)N2CCOCC2)c1	Nrf2 inh 18.4µM, ELG1 DNA repair inconclusive
CCNC(=O)c1c(NC(=O)c2nc(S(=O)(=O)CC)ncc2Cl)sc2c1CCCC2	Nrf2 inh 20.6µM, A549 viability 20.6µM (no result: ELG1 DNA repair)
CCOC(=O)C1=C(C)NC(C)=C(C(=O)OCC)C1C(=O)OCC(=O)NC1CCCCC1	Nrf2 inh inconclusive, ELG1 DNA repair 10µM
O=C(CNc1cccc(S(=O)(=O)N2CCCC2)c1)Nc1ccc(C(F)(F)F)cc1	Nrf2 inh 23.1µM
Cc1cc(C)n(CCC(=O)N/N=C/c2c(O)ccc3ccccc23)n1	ELG1 DNA repair 3.66µM
Cc1cccc(N2CCN(C(=O)c3cccc(N4C(=O)C5CC=CC(C)C5C4=O)c3)CC2)c1C (stereo not drawn)	ELG1 DNA repair 23µM (no result: Nrf2 inh)
Cc1ccccc1NC1=CC(=O)CC(C)(C)C1	none (no result: Nrf2 inh)
O=C(c1ccccc1Cl)N1CCSCC1	none
O=C1CN(C(=O)COC(=O)/C=C/c2ccco2)c2ccccc2N1	Nrf2 ARE act 12.6µM
C#CCSc1nccc(-c2nn(-c3ccc(C)cc3)ccc2=O)n1	ELG1 DNA repair 9.2µM
CCOc1cc(NS(=O)(=O)c2ccc(OC)cc2)c(OCC)cc1NC(=O)c1ccco1	Nrf2 inh inconclusive, ELG1 DNA repair inconclusive
O=c1c2ccccc2sc2ccc(C#CC3(O)CCCCC3)cc12	Nrf2 inh 21µM (no result: ELG1 DNA repair)
COc1cc(C)ccc1N(CCCN1C(=O)c2cccc3cccc(c23)C1=O)C(=O)c1cccs1	Nrf2 inh inconclusive, ELG1 DNA repair 21µM
O=C(c1ccc([N+](=O)[O-])s1)N1CCN(c2ccccc2)CC1	Nrf2 inh 20.6µM, ELG1 DNA repair inconclusive, A549 viability inconclusive
CCCn1c(SCC(=O)Nc2cccc(S(=O)(=O)N(C)C)c2)nc2ccccc2c1=O	Nrf2 inh inconclusive, ELG1 DNA repair 23.1µM
C=CCSc1nccc(-c2nn(-c3ccc(C)cc3)ccc2=O)n1	ELG1 DNA repair 7.3µM
COC(=O)c1ccc2c(=O)n(-c3ccccc3F)c(=S)[nH]c2c1	ELG1 DNA repair 18µM
CCc1nc2c(OCCC3CCCCC3)cccn2c1N(C)C(=O)c1ccc(C)cc1	none (no result: Nrf2 inh, ELG1 DNA repair, A549 viability)
Cc1ccc(NC(=O)c2cc3c(s2)CCCC3)cc1S(=O)(=O)Nc1ccccc1Cl	Nrf2 inh 7.3µM, ELG1 DNA repair 23µM
O=c1[nH]c2cc3c(cc2cc1C(c1nnnn1Cc1ccccc1)N1CCCc2ccccc21)OCO3 (stereo not drawn)	ELG1 DNA repair 0.65µM
Cc1ccc(NC(=O)CN2C(=O)NC3(CCCC3)C2=O)c(Cl)c1	none
CC(NC(=O)C(C)(C)C)C(c1cccs1)N1CCOCC1 (stereo not drawn)	ELG1 DNA repair inconclusive
COc1ccc(N(/N=C2\Sc3ccccc3C2=O)C(C)=O)cc1	ELG1 DNA repair inconclusive
O=C(CCn1cccn1)Nc1ccc2c(c1)OCO2	ELG1 DNA repair inconclusive
Cc1cccc(/C(N)=N/OC(=O)c2cccs2)c1	Nrf2 ARE act 14µM, Nrf2 inh inconclusive, ELG1 DNA repair inconclusive
O=c1[nH]c(SCc2c(F)cccc2Cl)nc2c1CCCC2	none (no result: ELG1 DNA repair)
COC(=O)c1ccc(/C=C2/SC(=S)N(CCCC(=O)Nc3ccccn3)C2=O)cc1	ELG1 DNA repair inconclusive
CC(=O)Nc1cccc(C(=O)OCC(=O)NNC(=O)c2ccc([N+](=O)[O-])cc2)c1	none
Clc1ccccc1NN=Cc1ccccn1	Nrf2 ARE act 7.08µM (no result: Nrf2 inh, ELG1 DNA repair, A549 viability)
Nc1ccc(Cc2ccc(N)c(O)c2)cc1O	ELG1 DNA repair 9.2µM
O=C(COc1ccc(Cl)cc1)Nc1ccc(N2CCN(C(=O)c3ccco3)CC2)cc1	Nrf2 inh 23.1µM
CCOc1ccc(-c2nnc3ccc(SCC(=O)Nc4nc5ccc(C)cc5s4)nn23)cc1	ELG1 DNA repair 8.2µM
CC(C)OCC(O)CN1CCN(CCN2C(=O)c3cccc4cccc(c34)C2=O)CC1 (stereo not drawn)	none
COCCOc1cc(Nc2nnc(C(F)(F)F)s2)c(Cl)cc1Cl	Nrf2 inh inconclusive, ELG1 DNA repair 6.5µM
CCc1cccc(C)c1NC(=O)C1=C(C)C(=O)OC12CCC(C)CC2 (stereo not drawn)	none (no result: ELG1 DNA repair)
COc1ccc(NC(=O)CN(C)S(=O)(=O)c2ccc3[nH]c4c(c3c2)CCCC4)cc1Cl	Nrf2 inh inconclusive (no result: ELG1 DNA repair)
COc1ccc2nc(NC(=O)C3CCCN(S(=O)(=O)c4c(C)noc4C)C3)sc2c1 (stereo not drawn)	ELG1 DNA repair inconclusive
Cc1nn(C)c(C)c1Nc1ccc(N2C(=O)C3CC=CCC3C2=O)cc1[N+](=O)[O-] (stereo not drawn)	Nrf2 inh 21µM
CCCCCCCCCCOC(=O)Cn1c(COc2ccc(OC)cc2)[n+](C)c2ccccc21	Nrf2 inh 21µM, ELG1 DNA repair inconclusive, A549 viability inconclusive
CC(C)Oc1cccc(C(=O)Nc2ccc(N3CCN(S(C)(=O)=O)CC3)cc2)c1	none
COc1ccc(C(C)(O)c2nc(-c3ccc4c(c3)OCO4)cs2)cc1 (stereo not drawn)	none (no result: Nrf2 inh, ELG1 DNA repair, A549 viability)
CN1C(=O)c2ccccc2Sc2ccc(NC(=O)N3CCN(c4cccc(Cl)c4)CC3)cc21	Nrf2 inh inconclusive (no result: ELG1 DNA repair)
